CYP2C19 inh: blocks human cytochrome P450 2C19; P33261; CYP2C19 Supersomes, luciferin-H EGE luminescence, 30 min; inhibition, % at 5 µM; 96,000 tested, 21% active; AID 778;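 active = CYP2C19 inhibition above a set limit at 5 µM in the primary screen, cut at about 50% in these data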
CYP2C9 inhib: inhibitors of human CYP2C9. CYP2C9 Supersomes, luciferin-H conversion, luminescence. inhibition, % at 5 µM. 96,000 tested, 20% active. AID 777. P11712;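 active = blocking of liver enzyme CYP2C9 beyond about 50% at 5 µM, limit read from the data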
Target sequence (P11712 whole entry, looked up): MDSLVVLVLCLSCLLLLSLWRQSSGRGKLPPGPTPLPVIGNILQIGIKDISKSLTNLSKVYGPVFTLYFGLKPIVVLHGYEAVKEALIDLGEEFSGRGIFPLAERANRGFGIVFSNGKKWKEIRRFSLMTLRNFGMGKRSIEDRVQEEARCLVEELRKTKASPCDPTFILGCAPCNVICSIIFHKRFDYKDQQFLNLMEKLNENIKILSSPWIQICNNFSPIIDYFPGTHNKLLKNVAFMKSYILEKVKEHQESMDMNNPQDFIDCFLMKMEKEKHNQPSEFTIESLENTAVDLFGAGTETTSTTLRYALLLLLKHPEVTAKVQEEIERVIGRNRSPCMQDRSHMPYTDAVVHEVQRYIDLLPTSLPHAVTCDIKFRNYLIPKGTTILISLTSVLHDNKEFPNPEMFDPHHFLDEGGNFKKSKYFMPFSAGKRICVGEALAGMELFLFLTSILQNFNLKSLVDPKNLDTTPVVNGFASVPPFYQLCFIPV
CYP2C19 act: cytochrome P450 2C19 (human) activation. recombinant CYP2C19, luciferin-H EGE luminescence; stronger effect = higher value; 0 = fully inhibited enzyme, 1 = untreated enzyme. activation factor at 5 µM. 96,000 tested, under 10 active. AID 1025;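 active = activation factor of at least 2 at 5 µM in the primary screen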
CYP2C9 activ: CYP2C9 (human) activation; P11712; 96,000 tested, 1.4% active; activation factor at 5 µM; recombinant CYP2C9, luciferin-H conversion, luminescence; stronger effect = higher value; factor 1 = untreated enzyme, 0 = blocked;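 active = activation factor of 2 or more for CYP2C9 at a 5 µM dose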
sEH inh: inhibitors of human soluble epoxide hydrolase; P34913; recombinant human sEH enzymatic activity assay; inhibition, % at 2 µM; 91,000 tested, 0.34% active; in the data active = inhibition above about 80%
sEH activator: increases human soluble epoxide hydrolase activity | purified human sEH enzymatic activity, activator screen | activation, % at 2 µM | 91,000 tested, 0.04% active | AID 717; in the data active = activation above about 37%
Hits are given with their value; - = inactive; . = not tested or not shown. Shown are actives, neighbours in structure and some others; about 27% of the full set was active somewhere.

SMILES	CYP2C19 inh	CYP2C9 inhib	CYP2C19 act	CYP2C9 activ	sEH inh	sEH activator
CCCCCCn1c(N2CCC(C(N)=O)CC2)nc2c1c(=O)n(C)c(=O)n2C	-	-	-	-	-	-
CC1CN(C(=O)CSc2nnc(-c3ccncc3)n2-c2ccccc2)CC(C)O1 (stereo unspecified)	76.1	-	-	-	.	.
COc1ccc(/C=N/NC(=O)c2ccccc2O)cc1Cn1cc(Cl)cn1	-	51	-	-	-	-
CCCCn1c(SCc2c(C)noc2C)nc2cc(S(N)(=O)=O)ccc21	-	-	-	-	-	-
Cc1ccc(-n2c(SCC(=O)Nc3ccc4c(c3)OCCO4)nnc2-c2ccco2)cc1	-	-	-	-	-	-
COc1cccc(C(=O)N(Cc2ccc3c(c2)OCO3)Cc2nc3ccccc3c(=O)[nH]2)c1	74	81	-	-	.	.
COc1ccccc1NC(=O)CN1CCN(c2ccccn2)CC1	.	.	.	.	-	-
COCCCNc1ncnc2nc[nH]c12	-	-	-	-	-	-
O=C(Oc1cccc(Br)c1)c1cccnc1	-	-	-	-	-	-
COc1cccc(=O)c2c(C)n(-c3cc(C)cc(C)c3)c(C)c12	82	82	-	-	-	-
CCOC(=O)c1cc(C(=O)OCC)c2ccccn2c1=O	-	-	-	-	-	-
Cn1c(NC(=O)C2CCCO2)cc(=O)n(C)c1=O (stereo unspecified)	-	66	-	-	.	.
CCOC(=O)c1cn2c3c(c(F)c(F)cc3c1=O)SC(N1CCOCC1)=N2	.	.	.	.	-	-
CN1CCN(CC(=O)Nc2ccc(Oc3ccccc3)cc2)CC1	-	-	-	-	-	-
COC(=O)C1=C(C)NC(C)=C(C(=O)OC)C1c1ccc(NC(C)=O)cc1	-	52	-	-	-	-
COc1cc(C(=O)NC2CC3CCCC(C2)N3CC(=O)Nc2ccccc2)cc(OC)c1OC (stereo unspecified)	81	97	-	-	-	-
O=C(c1cnsn1)N1CCN(c2ccccc2)CC1	-	-	-	-	-	-
COc1cccc(NC(=O)CSc2nnc(-c3ccc(C)cc3)o2)c1	-	-	-	-	.	.
Cc1ccc(C)c(-n2c(CNc3ccc(F)cc3)nnc2SCC(N)=O)c1	-	-	-	-	.	.
Cn1cccc1C(=O)C(=O)Nc1ccccc1	-	-	-	-	-	-
O=C(NCCN1CCOCC1)Nc1ccc(Cl)cc1Cl	-	-	-	-	-	-
Cc1csc(NC(=O)c2c(-c3c(Cl)cccc3Cl)noc2C)n1	83	89	-	-	-	-
O=C(CSc1ccccn1)Nc1nncs1	.	.	.	.	-	-
COc1ccc(-c2nc3ccccc3c(C(=O)Nc3ccc(S(=O)(=O)Nc4cc(C)on4)cc3)c2C)cc1	-	-	-	-	-	-
COc1ccc(-c2cc(-c3cccs3)c(C#N)c(SCC(=O)NCc3ccco3)n2)cc1	-	85	-	-	.	.
SMILES	CYP2C19 inh	CYP2C9 inhib	CYP2C19 act	CYP2C9 activ	sEH inh	sEH activator
Cc1ccc(C(=O)N/C(=C\c2cn(-c3ccccc3)nc2-c2ccccc2)C(=O)N2CCOCC2)cc1	-	-	-	-	-	-
Cc1ccc(S(=O)(=O)Nn2c(C)ccc2C)cc1	63.8	-	-	-	-	-
CCCS(=O)(=O)N1CCCC(C(=O)NC2CCCC(C)C2C)C1 (stereo unspecified)	56	-	-	-	-	-
O=C1NC(Cc2c[nH]c3ccccc23)C(=O)N1CCOc1ccc(F)cc1 (stereo unspecified)	74	71	-	-	-	-
CCCCC1(C)OC(=O)C(=Cc2ccc(N(C)C)cc2)C(=O)O1 (stereo unspecified)	-	-	-	-	-	-
Cc1ccc(NC2=NCC(=O)N2Cc2ccc3c(c2)OCO3)c(C)c1	96	79	-	-	.	.
COc1ccc(NC(=O)C2CCCN2c2ccc(OC)c(OC)c2)cc1OC (stereo unspecified)	-	-	-	-	.	.
COc1cccc(CNC(=O)CCS(=O)(=O)c2cccc3nsnc23)c1	64	-	-	-	-	-
Cc1ccc(C)c(N2CCN(C(=O)c3cc4ccccn4n3)CC2)c1	-	-	-	-	-	-
CC(=O)Oc1ccc(-c2csc(Nc3cccnc3)n2)cc1	-	-	-	-	-	-
Cc1ccc(C)n1-n1c(C)nc2scc(-c3cccs3)c2c1=O	79	71	-	-	.	.
CCN1C(=O)/C(=C/N2CC(C)CC(C)C2)SC1=S (stereo unspecified)	-	-	-	-	-	-
CC1CCCCC1NC(=O)c1ccc2c(c1)[nH]c(=O)n2C1CCCC1 (stereo unspecified)	-	76	-	-	-	-
Cc1ccc2oc(-c3cccc(NC(=O)C4CCCO4)c3)nc2c1 (stereo unspecified)	-	-	-	-	-	-
COc1ccc(N2C(=O)CCC(C(=O)c3ccccc3)=C2C)cc1	95	-	-	-	.	.
CCOC(=O)c1cnc(C(C)(C)C)[nH]c1=O	.	.	.	.	-	-
Cn1nc(C(F)(F)F)c(C#N)c1N1CCN(c2ccccc2)CC1	69.4	71.7	-	-	-	-
Cc1ccc(C2(C)NC(=O)N(CC(=O)NC(=O)NC3CCCC3)C2=O)cc1 (stereo unspecified)	-	-	-	-	-	-
Cc1cc(C)cc(NC(=S)NCc2ccc3c(c2)OCO3)c1	.	.	.	.	-	-
CC(CN(C(N)=O)c1ccccc1O)C(=O)O (stereo unspecified)	-	-	-	-	-	-
O=C1CC(N2CCC(c3nc4ccccc4o3)CC2)C(=O)N1c1ccc(Cl)cc1 (stereo unspecified)	.	.	.	.	-	-
O=C1CC(c2cccc(Br)c2)c2cc3c(cc2N1)CCC3 (stereo unspecified)	-	55	-	-	-	-
COCCOC(=O)c1c(C)nc(SCC(=O)Nc2ccc(C)cc2)c(C#N)c1-c1ccco1	64	92	-	-	.	.
CCCCC(c1nnnn1CC1CCCO1)N1CCN(c2cc(Cl)ccc2C)CC1 (stereo unspecified)	96	90	-	-	-	-
CCOc1ccc(NS(=O)(=O)c2ccc(NC(=S)NC(=O)C(C)C)cc2)cc1	82.0	95.1	-	-	-	-
SMILES	CYP2C19 inh	CYP2C9 inhib	CYP2C19 act	CYP2C9 activ	sEH inh	sEH activator
CCOc1ccc(NC(=O)N(CCCN2CCOCC2)Cc2cccnc2)cc1	78.1	53.8	-	-	-	-
CCN(CC)CC(C)OC(=O)c1cc(OC)c(OC)c(OC)c1 (stereo unspecified)	-	-	-	-	-	-
Cc1cccc2cc(C(c3nnnn3Cc3ccccc3)N3CCN(c4ccccc4)CC3)c(=O)[nH]c12 (stereo unspecified)	-	50.4	-	-	-	-
O=C(c1ccc(OCC2CCCO2)cc1)N1CCN(c2ccccc2)CC1 (stereo unspecified)	-	-	-	-	-	-
O/N=C/c1ccccc1OCc1ccc(Cl)cc1	52	69	-	-	-	-
O=C(Nc1ccccc1)Nc1ccc(S(=O)(=O)N2CCCCC2)cc1	-	-	-	-	92	-
COc1cc(NC(=O)C2CCCCC2)c(OC)cc1NC(=O)CCC(=O)NCc1ccco1	-	-	-	-	-	-
